Results as given in paper PMC5540273 (PLoS ONE, 2017).
Like-named read-outs stand apart in the source and are kept apart here.

Key:
GRK3 = system: T1, GRK3; details: concentration: 1 μM, replicates: in singlicate; n = 1
T1 construct: gene ADRBK2

GRK4 = details: concentration: 1 μM, replicates: in singlicate; n = 1
GRK7 = details: concentration: 1 μM, replicates: in singlicate; n = 1
GSK3A = details: concentration: 1 μM, replicates: in singlicate; n = 1
GSK3B = details: n = 1
HASPIN = system: T2, HASPIN; details: concentration: 1 μM, replicates: in singlicate; n = 1
T2 construct: gene GSG2

HCK = details: concentration: 1 μM, replicates: in singlicate; n = 1
HIPK1 = details: concentration: 1 μM, replicates: in singlicate; n = 1
HIPK2 = details: concentration: 1 μM, replicates: in singlicate; n = 1
HIPK3 = details: concentration: 1 μM, replicates: in singlicate; n = 1
HIPK4 = details: concentration: 1 μM, replicates: in singlicate; n = 1
HPK1 = details: concentration: 1 μM, replicates: in singlicate; n = 1
HUNK = details: concentration: 1 μM, replicates: in singlicate; n = 1
ICK = details: concentration: 1 μM, replicates: in singlicate; n = 1
IGF1R = details: concentration: 1 μM, replicates: in singlicate; n = 1
IKK-alpha = system: T3, IKK-alpha; details: concentration: 1 μM, replicates: in singlicate; n = 1
T3 construct: gene CHUK

IKK-beta = system: T4, IKK-beta; details: concentration: 1 μM, replicates: in singlicate; n = 1
T4 construct: gene IKBKB

IKK-epsilon = system: T5, IKK-epsilon; details: concentration: 1 μM, replicates: in singlicate; n = 1
T5 construct: gene IKBKE

INSRR = details: concentration: 1 μM, replicates: in singlicate; n = 1
INSR = details: concentration: 1 μM, replicates: in singlicate; n = 1
[1] = concentration: 1 μM, replicates: in singlicate
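Also: KINOMEscan kinase panel screen.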

CC(C)c1ccc(O)cc1Nc1ccnc2ccc(C(F)(F)F)cc12 [GW482059]
%Inh (GRK3): 0%
%Inh (GRK4): 21%
%Inh (GRK7): 0%
%Inh (GSK3A): 19%
%Inh (GSK3B; [1]): 0%
%Inh (HASPIN): 3%
%Inh (HCK): 10%
%Inh (HIPK1): 0%
%Inh (HIPK2): 31%
%Inh (HIPK3): 0%
%Inh (HIPK4): 10%
%Inh (HPK1): 23%
%Inh (HUNK): 0%
%Inh (ICK): 0%
%Inh (IGF1R): 3%
%Inh (IKK-alpha): 0%
%Inh (IKK-beta): 0%
%Inh (IKK-epsilon): 0%
%Inh (INSRR): 7%
%Inh (INSR): 0%

Cc1ccc(NC(=O)Nc2ccccc2)cc1-c1ccc(C(=O)Nc2ccncc2)cc1 [GSK1398471]
%Inh (GRK3): 0%
%Inh (GRK4): 0%
%Inh (GRK7): 0%
%Inh (GSK3A): 12%
%Inh (GSK3B; [1]): 11%
%Inh (HASPIN): 1%
%Inh (HCK): 0%
%Inh (HIPK1): 0%
%Inh (HIPK2): 0%
%Inh (HIPK3): 13%
%Inh (HIPK4): 10%
%Inh (HPK1): 37%
%Inh (HUNK): 22%
%Inh (ICK): 2%
%Inh (IGF1R): 11%
%Inh (IKK-alpha): 0%
%Inh (IKK-beta): 0%
%Inh (IKK-epsilon): 5%
%Inh (INSRR): 0%
%Inh (INSR): 3%

COc1ccc(Nc2nccc(N3CCC(NC(=O)C(C)c4ccc(Cl)cc4)CC3)n2)cc1 (stereo not drawn) [GSK1379812]
%Inh (GRK3): 8%
%Inh (GRK4): 0%
%Inh (GRK7): 0%
%Inh (GSK3A): 16%
%Inh (GSK3B; [1]): 8%
%Inh (HASPIN): 0%
%Inh (HCK): 0%
%Inh (HIPK1): 0%
%Inh (HIPK2): 0%
%Inh (HIPK3): 15%
%Inh (HIPK4): 0%
%Inh (HPK1): 39%
%Inh (HUNK): 10%
%Inh (ICK): 0%
%Inh (IGF1R): 0%
%Inh (IKK-alpha): 0%
%Inh (IKK-beta): 0%
%Inh (IKK-epsilon): 100%
%Inh (INSRR): 0%
%Inh (INSR): 15%

O=C(Nc1n[nH]c2nc(-c3cccs3)c(Br)cc12)C1CCCC1 [SB-743341]
%Inh (GRK3): 24%
%Inh (GRK4): 33%
%Inh (GRK7): 11%
%Inh (GSK3A): 96.6%
%Inh (GSK3B; 1 µM): 81%
%Inh (HASPIN): 0%
%Inh (HCK): 8%
%Inh (HIPK1): 20%
%Inh (HIPK2): 25%
%Inh (HIPK3): 52%
%Inh (HIPK4): 4%
%Inh (HPK1): 14%
%Inh (HUNK): 23%
%Inh (ICK): 65%
%Inh (IGF1R): 3%
%Inh (IKK-alpha): 0%
%Inh (IKK-beta): 0%
%Inh (IKK-epsilon): 4%
%Inh (INSRR): 26%
%Inh (INSR): 2%

NS(=O)(=O)c1cccc(N/C=C2\C(=O)Nc3ccc(S(=O)(=O)Cc4c(Cl)cccc4Cl)cc32)c1 [GSK398099]
%Inh (GRK3): 0%
%Inh (GRK4): 0%
%Inh (GRK7): 0%
%Inh (GSK3A): 0%
%Inh (GSK3B; [1]): 20%
%Inh (HASPIN): 4%
%Inh (HCK): 0%
%Inh (HIPK1): 0%
%Inh (HIPK2): 0%
%Inh (HIPK3): 12%
%Inh (HIPK4): 0%
%Inh (HPK1): 49%
%Inh (HUNK): 0%
%Inh (ICK): 15%
%Inh (IGF1R): 0%
%Inh (IKK-alpha): 0%
%Inh (IKK-beta): 15%
%Inh (IKK-epsilon): 26%
%Inh (INSRR): 0%
%Inh (INSR): 5%

Cc1ccc(NC(=O)c2ccc(Cl)cc2)cc1-c1ccc(C(=O)Nc2ccncc2)cc1 [GSK1398467]
%Inh (GRK3): 24%
%Inh (GRK4): 0%
%Inh (GRK7): 0%
%Inh (GSK3A): 3%
%Inh (GSK3B; [1]): 17%
%Inh (HASPIN): 0%
%Inh (HCK): 0%
%Inh (HIPK1): 0%
%Inh (HIPK2): 0%
%Inh (HIPK3): 3%
%Inh (HIPK4): 0%
%Inh (HPK1): 36%
%Inh (HUNK): 8%
%Inh (ICK): 0%
%Inh (IGF1R): 11%
%Inh (IKK-alpha): 12%
%Inh (IKK-beta): 6%
%Inh (IKK-epsilon): 15%
%Inh (INSRR): 0%
%Inh (INSR): 0%

Cc1ccc(NC(=O)Nc2ccc(Cl)cc2)cc1-c1ccc(C(=O)Nc2ccncc2)cc1 [GSK1398472]
%Inh (GRK3): 17%
%Inh (GRK4): 25%
%Inh (GRK7): 0%
%Inh (GSK3A): 0%
%Inh (GSK3B; [1]): 7%
%Inh (HASPIN): 0%
%Inh (HCK): 0%
%Inh (HIPK1): 0%
%Inh (HIPK2): 0%
%Inh (HIPK3): 5%
%Inh (HIPK4): 0%
%Inh (HPK1): 43%
%Inh (HUNK): 23%
%Inh (ICK): 17%
%Inh (IGF1R): 6%
%Inh (IKK-alpha): 0%
%Inh (IKK-beta): 8%
%Inh (IKK-epsilon): 5%
%Inh (INSRR): 0%
%Inh (INSR): 0%

CSc1ccc(-c2nc3n(c2-c2ccncc2)CCC3)cc1 [SKF-105561]
%Inh (GRK3): 28%
%Inh (GRK4): 5%
%Inh (GRK7): 0%
%Inh (GSK3A): 0%
%Inh (GSK3B; [1]): 20%
%Inh (HASPIN): 35%
%Inh (HCK): 7%
%Inh (HIPK1): 0%
%Inh (HIPK2): 0%
%Inh (HIPK3): 6%
%Inh (HIPK4): 2%
%Inh (HPK1): 0%
%Inh (HUNK): 21%
%Inh (ICK): 18%
%Inh (IGF1R): 0%
%Inh (IKK-alpha): 5%
%Inh (IKK-beta): 6%
%Inh (IKK-epsilon): 12%
%Inh (INSRR): 0%
%Inh (INSR): 5%

CCc1ccc(-c2ccc3c(c2)-c2n[nH]cc2S(=O)(=O)N3C)cc1
%Inh (GRK3): 0%
%Inh (GRK4): 0%
%Inh (GRK7): 0%
%Inh (GSK3A): 35%
%Inh (GSK3B; [1]): 0%
%Inh (HASPIN): 4%
%Inh (HCK): 16%
%Inh (HIPK1): 0%
%Inh (HIPK2): 0%
%Inh (HIPK3): 0%
%Inh (HIPK4): 23%
%Inh (HPK1): 16%
%Inh (HUNK): 34%
%Inh (ICK): 0%
%Inh (IGF1R): 0%
%Inh (IKK-alpha): 0%
%Inh (IKK-beta): 0%
%Inh (IKK-epsilon): 0%
%Inh (INSRR): 0%
%Inh (INSR): 0%

COc1ccc(Nc2nccc(N3CCC(NC(=O)C(C)c4ccc(Cl)cc4)C3)n2)cc1 (stereo not drawn) [GSK1379735]
%Inh (GRK3): 20%
%Inh (GRK4): 31%
%Inh (GRK7): 0%
%Inh (GSK3A): 34%
%Inh (GSK3B; [1]): 0%
%Inh (HASPIN): 13%
%Inh (HCK): 0%
%Inh (HIPK1): 0%
%Inh (HIPK2): 0%
%Inh (HIPK3): 4%
%Inh (HIPK4): 9%
%Inh (HPK1): 51%
%Inh (HUNK): 0%
%Inh (ICK): 18%
%Inh (IGF1R): 0%
%Inh (IKK-alpha): 0%
%Inh (IKK-beta): 0%
%Inh (IKK-epsilon): 0%
%Inh (INSRR): 28%
%Inh (INSR): 11%

COc1cccc(NC(=O)Nc2ccc(C)c(-c3ccc(C(=O)Nc4ccncc4)cc3)c2)c1 [GSK1398474]
%Inh (GRK3): 0%
%Inh (GRK4): 3%
%Inh (GRK7): 0%
%Inh (GSK3A): 10%
%Inh (GSK3B; [1]): 13%
%Inh (HASPIN): 0%
%Inh (HCK): 0%
%Inh (HIPK1): 0%
%Inh (HIPK2): 0%
%Inh (HIPK3): 20%
%Inh (HIPK4): 27%
%Inh (HPK1): 78%
%Inh (HUNK): 2%
%Inh (ICK): 17%
%Inh (IGF1R): 12%
%Inh (IKK-alpha): 0%
%Inh (IKK-beta): 84%
%Inh (IKK-epsilon): 22%
%Inh (INSRR): 0%
%Inh (INSR): 0%

COc1ccc2cc(-c3nc(-c4ccccc4C(C)C)[nH]c3-c3ccncc3)ccc2c1 [SB-660566]
%Inh (GRK3): 34%
%Inh (GRK4): 0%
%Inh (GRK7): 0%
%Inh (GSK3A): 2%
%Inh (GSK3B; [1]): 17%
%Inh (HASPIN): 0%
%Inh (HCK): 0%
%Inh (HIPK1): 0%
%Inh (HIPK2): 0%
%Inh (HIPK3): 25%
%Inh (HIPK4): 0%
%Inh (HPK1): 37%
%Inh (HUNK): 0%
%Inh (ICK): 22%
%Inh (IGF1R): 9%
%Inh (IKK-alpha): 19%
%Inh (IKK-beta): 26%
%Inh (IKK-epsilon): 14%
%Inh (INSRR): 1%
%Inh (INSR): 5%

COc1ccc(Nc2nccc(NCCNC(=O)Nc3cc(C)ccc3C)n2)cc1 [GSK1379899]
%Inh (GRK3): 0%
%Inh (GRK4): 12%
%Inh (GRK7): 0%
%Inh (GSK3A): 0%
%Inh (GSK3B; [1]): 0%
%Inh (HASPIN): 0%
%Inh (HCK): 78%
%Inh (HIPK1): 0%
%Inh (HIPK2): 0%
%Inh (HIPK3): 0%
%Inh (HIPK4): 0%
%Inh (HPK1): 40%
%Inh (HUNK): 0%
%Inh (ICK): 18%
%Inh (IGF1R): 7%
%Inh (IKK-alpha): 8%
%Inh (IKK-beta): 9%
%Inh (IKK-epsilon): 1%
%Inh (INSRR): 0%
%Inh (INSR): 0%

Cc1ccccc1-c1cc(-c2c[nH]nc2-c2ccccn2)ccn1 [GW680061]
%Inh (GRK3): 37%
%Inh (GRK4): 0%
%Inh (GRK7): 0%
%Inh (GSK3A): 0%
%Inh (GSK3B; [1]): 1%
%Inh (HASPIN): 0%
%Inh (HCK): 0%
%Inh (HIPK1): 4%
%Inh (HIPK2): 0%
%Inh (HIPK3): 10%
%Inh (HIPK4): 0%
%Inh (HPK1): 32%
%Inh (HUNK): 27%
%Inh (ICK): 0%
%Inh (IGF1R): 2%
%Inh (IKK-alpha): 46%
%Inh (IKK-beta): 38%
%Inh (IKK-epsilon): 0%
%Inh (INSRR): 0%
%Inh (INSR): 28%

CNC(=O)c1ccc(C)c(-n2c(C)cc(OCc3ccc(F)cc3F)c(Br)c2=O)c1
%Inh (GRK3): 0%
%Inh (GRK4): 2%
%Inh (GRK7): 0%
%Inh (GSK3A): 0%
%Inh (GSK3B; [1]): 0%
%Inh (HASPIN): 18%
%Inh (HCK): 0%
%Inh (HIPK1): 0%
%Inh (HIPK2): 0%
%Inh (HIPK3): 0%
%Inh (HIPK4): 0%
%Inh (HPK1): 0%
%Inh (HUNK): 0%
%Inh (ICK): 0%
%Inh (IGF1R): 0%
%Inh (IKK-alpha): 0%
%Inh (IKK-beta): 0%
%Inh (IKK-epsilon): 0%
%Inh (INSRR): 6%
%Inh (INSR): 0%
